{
  "source": "PubChem BioAssay (Tox21)",
  "note": "Records with an inconclusive call do not appear. Values without a mark were called inactive. Calls of active or inactive are those of the source. Calls come from the whole dose curve; as a rule, active = well fitted cell-killing curve with a large enough effect in the repeat runs; inconclusive = weak or mixed curves, or effect the other way; inactive = flat fitted curve, though single readings scatter. % is set by controls: 0 for no effect and ±100 for the full control effect; potency is the fitted concentration of half-maximal effect.",
  "data": [
    {"test": "Nuclear factor erythroid 2-related factor 2/antioxidant responsive element (Nrf2/ARE) small molecule agonists: qHTS cell viability counter screen in human keratinocytes (AID 1919968); note: nearly all actives have a fitted effect of over 55% in size", "conditions": "KeratinoSens HaCaT ARE cells viability, CellTiter-Fluor, 24 h; series mostly up to 92.4 µM; activity change, negative = cytotoxicity: at the top concentration", "text": "U.S. Tox21 Program National Center for Advancing Translational Sciences [NCATS] Division of Preclinical Innovation [DPI] U.S. Environmental Protection Agency [EPA] National Institutes of Environmental Health Sciences [NIEHS] National Toxicology Program [NTP] U.S. Food and Drug Administration [FDA] Tox21 Assay Overview: Oxidative stress has been implicated in the pathogenesis of a variety of diseases ranging from cancer to neurodegeneration. The antioxidant response element (ARE) signaling pathway plays an important role in the amelioration of oxidative stress. The KeratinoSens (Givaudan, Switzerland) is an in vitro test method which quantifies luciferase induction as a measure of activation of Keap1-Nrf2-antioxidationt/electrophile response element (ARE) dependant pathway in HaCaT human keratinocytes stably transfected with a selectable plasmid. The KeratinoSens assay is a cell-based assay with a reporter cell line to detect potential skin sensitizers by their ability to induce the Nrf2/ARE-response. The activation of the report gene under culture conditions can be detected by ONE-Glo Luciferase Assay System (Promega, Madison, WI). This cell line has been used to screen the Tox21 10K compound library to identify agonists that induce oxidative stress. The cytotoxicity of the Tox21 compound library against the KS-ARE cell line was tested in parallel by measuring the cell viability using CellTiter- Fluor assay system (Promega, Madison, WI) in the same wells.\nTox21 Assay Protocol Summary: HaCaT derived cell line KeratinoSens were dispensed at 1,500 cells/5uL/well in 1536-well white wall/solid bottom plates using a Multidrop Combi (ThermoFisher Scientific, Waltham, MA) dispenser. After the assay plates were incubated at 37 C/5% CO2 for 5 h, 23 nL of compounds dissolved in DMSO, positive controls or DMSO only was transferred to the assay plate by a pintool workstation (Kalypsys, San Diego, CA). The plates were incubated at 37 C/5% CO2 for 23 h, followed by addition of 1uL/well of CellTiter-Fluor reagent into the assay plates using a Flying Reagent Dispenser (Aurora Discovery, San Diego, CA) for cell viability readout that measures cytotoxicity. After 1 h incubation at 37 C/5% CO2 the fluorescence intensity was measured using a ViewLux (PerkinElmer, Shelton, CT) plate reader.", "values": [
      {"smiles": "Nc1ccc(Cl)cc1C(=O)c1ccccc1F", "activity change, negative = cytotoxicity": "-3.21% [at 42.5 µM]"},
      {"smiles": "CCS(=O)(=O)C(C)(C)S(=O)(=O)CC", "activity change, negative = cytotoxicity": "-1.34% [at 42.5 µM]"},
      {"smiles": "CCC[CH2][Sn]([CH2]CCC)([CH2]CCC)[O]C(=O)c1ccccc1", "Potency": "1.09 µM (active)"},
      {"smiles": "CCOC(=O)CBr", "activity change, negative = cytotoxicity": "2.91%"},
      {"smiles": "O=C(O)c1cccc(Cl)c1", "activity change, negative = cytotoxicity": "1.69%"},
      {"smiles": "CC(Cl)CN(C)C", "note": "(stereo not given)", "activity change, negative = cytotoxicity": "2.23%"},
      {"smiles": "CCOC(=O)N(C)C(=O)CSP(=S)(OCC)OCC", "activity change, negative = cytotoxicity": "4.21%"},
      {"smiles": "O=C1C=CC(=O)c2ccccc21", "Potency": "15.4 µM (active)"},
      {"smiles": "COc1cc(OC)nc(NC(=O)NS(=O)(=O)c2ncccc2OCC(F)(F)F)n1", "activity change, negative = cytotoxicity": "-1.89%"},
      {"smiles": "COC(N)=O", "activity change, negative = cytotoxicity": "-0.411%"},
      {"smiles": "O=C1C(=O)c2cccc3cccc1c23", "activity change, negative = cytotoxicity": "-14.6%"},
      {"smiles": "CC(C)(C)c1ccc(CCOc2ncnc3ccccc23)cc1", "activity change, negative = cytotoxicity": "2.1%"},
      {"smiles": "O=C(CBr)Nc1ccc(Cl)cc1C(=O)c1ccccc1F", "activity change, negative = cytotoxicity": "-2.41% [at 42.5 µM]"},
      {"smiles": "CNC(=O)O/N=C(\\C)C(C)S(C)(=O)=O", "note": "(stereo not given)", "activity change, negative = cytotoxicity": "3.53% [at 872 µM]"},
      {"smiles": "C=C(Cl)CSC(=S)N(CC)CC", "activity change, negative = cytotoxicity": "14.6%"},
      {"smiles": "O.O.O.O=C([O-])[C@H]([O-])[C@@H]([O-])C(=O)[O-].O=C([O-])[C@H]([O-])[C@@H]([O-])C(=O)[O-].[K+].[K+].[Sb+3].[Sb+3]", "activity change, negative = cytotoxicity": "4.5%"},
      {"smiles": "CCOC(=O)OC1=C(c2cc(C)ccc2C)C(=O)NC12CCC(OC)CC2", "note": "(stereo not given)", "activity change, negative = cytotoxicity": "-16.2%"},
      {"smiles": "CCO/N=C(\\CC)C1=C(O)CC(c2c(C)cc(C)cc2C)CC1=O", "note": "(stereo not given)", "activity change, negative = cytotoxicity": "7.94%"},
      {"smiles": "CC(Cc1ccccc1)NCCn1cnc2c1c(=O)n(C)c(=O)n2C", "note": "(stereo not given)", "activity change, negative = cytotoxicity": "-2.13%"},
      {"smiles": "CCC(C)Nc1c([N+](=O)[O-])cc(C(C)(C)C)cc1[N+](=O)[O-]", "note": "(stereo not given)", "activity change, negative = cytotoxicity": "8.24%"},
      {"smiles": "O=C(O)CBr", "activity change, negative = cytotoxicity": "0.913%"},
      {"smiles": "CCN(CC)C(=S)[S-].CCN(CC)C(=S)[S-].[Zn+2]", "Potency": "0.481 µM (active)"},
      {"smiles": "NC1CCC(CC2CCC(N)CC2)CC1", "note": "(stereo not given)", "Potency": "23.9 µM (active)"},
      {"smiles": "COC(=O)/C=C(\\C)OP(=O)(OC)OC", "activity change, negative = cytotoxicity": "8.65%"},
      {"smiles": "O=C1CN2CCOC2(c2ccccc2Cl)c2cc(Cl)ccc2N1", "note": "(stereo not given)", "activity change, negative = cytotoxicity": "-4.84% [at 42.5 µM]"},
      {"smiles": "CSC(C)(C)/C=N/O", "activity change, negative = cytotoxicity": "-2.58%"},
      {"smiles": "CCOCCOC(C)=O", "activity change, negative = cytotoxicity": "-0.717%"},
      {"smiles": "CCOP(=O)(O)C(N)=O", "activity change, negative = cytotoxicity": "7.02%"},
      {"smiles": "C=CCOC(=O)c1ccccc1N", "activity change, negative = cytotoxicity": "-4.51%"},
      {"smiles": "Oc1c(Cl)cccc1Cl", "activity change, negative = cytotoxicity": "0.702%"},
      {"smiles": "O=[N+]([O-])c1cccc(CCl)c1", "activity change, negative = cytotoxicity": "-0.0658%"},
      {"smiles": "N#C/C=C/c1ccccc1", "activity change, negative = cytotoxicity": "0.387%"},
      {"smiles": "CNC(=O)Oc1ccccc1C(C)C", "activity change, negative = cytotoxicity": "-1.76%"},
      {"smiles": "O=C1c2ccccc2C(=O)C1C(=O)C(c1ccccc1)c1ccc(Cl)cc1", "note": "(stereo not given)", "Potency": "15.4 µM (active)"},
      {"smiles": "CC(=O)OC(c1ccccc1)C(Cl)(Cl)Cl", "note": "(stereo not given)", "activity change, negative = cytotoxicity": "-4.11%"},
      {"smiles": "CC(C)C(Nc1ccc(C(F)(F)F)cc1Cl)C(=O)OC(C#N)c1cccc(Oc2ccccc2)c1", "note": "(stereo not given)", "activity change, negative = cytotoxicity": "15.9%"},
      {"smiles": "COC(=O)COc1ccc(Cl)cc1Cl", "activity change, negative = cytotoxicity": "1.5%"},
      {"smiles": "C[C@H](N)[C@H](O)c1ccc(O)c(O)c1", "activity change, negative = cytotoxicity": "-4.41% [at 42.5 µM]"},
      {"smiles": "CCSC(=O)N(CC)C1CCCCC1", "activity change, negative = cytotoxicity": "11.5%"},
      {"smiles": "C=CCC1=C(C)[C@@H](OC(=O)[C@@H]2[C@@H](C=C(C)C)C2(C)C)CC1=O", "activity change, negative = cytotoxicity": "-17.8%"}
    ]}
  ]
}
